The other results are listed elsewhere or left out. The source made the active and inactive calls.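 How the source made its calls: active means fluorescence response below 15%; inactive means the rest.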
Test: DHE quenching or ROS scavenging interference in aged yeast, artefact control for yeast caloric restriction mimetic project, S. cerevisiae BY4741, flow cytometry (AID 435000);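 further: percent of the mean fluorescence averaged over all compound wells on the plate; lower means stronger quenching of DHE signal or ROS scavenging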
Conditions: at 10 µM, hits give low values

| SMILES | fluorescence response |
| --- | --- |
| CN1CCN(C(=S)SCC(=O)Nc2ccc(Cl)cc2C(=O)c2ccccc2)CC1 | 104% (inactive) |
| C[C@]12CCC3C(CC[C@H]4C[C@@H](O)CC[C@]34C)C1C[C@@H](O)[C@H]2O (some centres not stated) | 99% (inactive) |
